# Where “and” joins values, the source holds several entries; their conditions need not be identical. Equal entries are not always repeated. Results filed as inconclusive are left out. Calls of active or inactive are those of the source. Calls come from the whole dose curve; as a rule, active = well fitted cell-killing curve with a large enough effect; inconclusive = small, poorly fitted or top-dose-only effect, or effect the other way; inactive = no such curve, though single readings can be large or run the other way.
# Assay: Viability qHTS for spleen associated tyrosine kinase inhibitor (SYKi) drug resistant MV4-11 cells (AID 1963824); note: nearly all actives have a fitted effect of over 35% in size
# Conditions: SYKi-resistant MV4-11 viability, CellTiter-Glo, 72 h; series mostly up to 45 µM
# Source text: Department of Medicine, Hematology/Oncology
# University Hospital Frankfurt, Germany.
# Trials have shown promising clinical activity of the selective SYK inhibitor entospletinib in patients with high expressing HOXA9/MEIS1 acute leukemias. As the development of resistance mechanisms is a common problem in the use of targeted drugs, we performed a chemical library screen to identify drug sensitivities in SYK inhibitor resistant AML cells. […] Glucocorticoids are potent immunosuppressants which work in part by inhibiting the transcription of cytokine genes.
# Described herein is a viability screen to look for activity in the SYK inhibitor drug resistant cell line against four NCATS compound libraries (MIPE 5.0, NPC, NPACT, and Kinase) totaling 11372 compounds. Active hits were reacquired for confirmation and further secondary assay testing.
# SEQUENCE No. (e.g., 1, 2, 3, etc.); […] (e.g., Cells, Incubation, Reagent, etc.); VALUE; DESCRIPTION.
# 1; Media; 2uL; white, solid-bottom Corning assay plate.
# 2; Compounds; 23nL; Echo acoustic dispenser.
# 3; Cell; 5uL; 500 cells per well.
# 4: Incubation; 72hr; 37 C, 5% CO2, 95% humidity.
# 5; Reagent; 3uL; CellTiter-Glo reagent (Promega).
# 6; Incubation; 10min; room temperature.
# 7; Detection; Luminescence; ViewLux plate reader (PerkinElmer).
# NOTES (numbers refer to Sequence numbers above
# 1. Quantitative high-throughput screening (qHTS) of small molecule compounds was conducted on drug resistant SYKi MV4-11 cell line.
# 2. Twenty-three nanoliter of small molecule compounds were added to each assay plates using the Echo acoustic dispenser (Beckman Coulter).
# 3. Cells were seeded into the assay plates at a final density of 500 cells in 5uL of media per well using the Multidrop Combi dispenser.
# 4. Plates were covered with stainless steel gasketed lids and incubated for 72 hours at standard cell culture conditions.
# 5. Viability was assessed by adding 3uL of CellTiter-Glo detection reagent (Promega).
# 6. Plates were covered with gasket lids and incubated for 10 minutes at room temperature.
# 7. Luminescence was measured on a ViewLux plate reader (PerkinElmer).
# Potency is the fitted concentration of half-maximal effect.
SMILES,Potency,"viability, % of control"
OCc1ccccn1,inactive,
COc1cc(O)cc(C)c1C(=O)OC1C(CO)OC(OC2C(O)C(O)C(O)C(O)C2O)C(O)C1O (stereo not given),inactive,
CCCCC(CC)COC(=O)/C=C/c1ccc(OC)cc1 (stereo not given),inactive,
C[C@H]1[C@H](NC(=O)/C(=N/OC(C)(C)C(=O)O)c2csc(N)n2)C(=O)N1S(=O)(=O)O (stereo in doubt),inactive,
O=C(Cn1c2ccccc2c2nc3n(c(=O)c21)CCS3)N1CCCC1,inactive,
C[C@@H]1O[C@@H](O[C@H]2[C@H](OC(=O)[C@]34CCC(C)(C)C[C@H]3C3=CCC5[C@@]6(C)CC[C@H](O[C@@H]7O[C@H](CO[C@@H]8OC[C@H](O)[C@H](O)[C@H]8O)[C@@H](O)[C@H](O)[C@H]7O)C(C)(C)C6CC[C@@]5(C)[C@]3(C)C[C@H]4O)OC[C@@H](O)[C@@H]2O)[C@H](O)[C@H](O[C@@H]2OC[C@](O)(CO)[C@H]2O)[C@H]1O[C@@H]1OC[C@H](O)[C@H](O[C@@H]2OC[C@@H](O)[C@H](O)[C@H]2O)[C@H]1O (stereo not given in full),,88.4% [at 9.25 µM] (inactive)
CC(C)COCC(CN(Cc1ccccc1)c1ccccc1)N1CCCC1 (stereo not given),15 µM (active) and 11.8 µM (active),
C=C1C(=O)O[C@@H]2[C@H]3C(C)=CC(=O)C3=C(C)[C@@H](OC(=O)/C(C)=C\C)[C@H](O)[C@@H]12,1.43 µM (active),
Nc1nc2cc(-c3ccc4ncc(C(=O)N5CCOCC5)n4c3)ccc2o1,10.5 µM (active),
CC(O)(CC(=O)O)CC(=O)O[C@@H]1[C@@H](O)[C@H](OCCc2ccccc2)O[C@H](CO)[C@H]1O (stereo not given in full),inactive,
COc1cccc(-c2cc(F)ccc2C2Cc3nc(N)nc(C)c3C(=O)N2)n1 (stereo not given),0.0186 µM (active),
C[C@@H]1O[C@@H](O[C@H]2[C@H](OC(=O)[C@]34CCC(C)(C)C[C@H]3C3=CCC5[C@@]6(C)CC[C@H](O[C@@H]7O[C@H](C(=O)O)[C@@H](O)[C@H](O)[C@H]7O[C@@H]7O[C@H](CO)[C@H](O)[C@H](O)[C@H]7O)[C@@](C)(C=O)C6CC[C@@]5(C)[C@]3(C)C[C@H]4O)O[C@H](C)[C@H](O[C@@H]3O[C@H](C)[C@H](O)[C@H](O)[C@H]3O)[C@@H]2O)[C@H](O)[C@H](O)[C@H]1O[C@@H]1OC[C@@H](O)[C@H](O[C@@H]2O[C@H](CO)[C@@H](O)[C@H](O)[C@H]2O)[C@H]1O (stereo not given in full),,5.67% [at 4.97 µM] (inactive)
Cc1cc(C)cc(NC(=O)Cc2ccc(OC(C)(C)C(=O)O)cc2)c1,inactive,
O=C(C1CC1)N1CC[C@@H](Cn2c(-c3ccc(-c4ccc5occc5c4)cc3)nc3cnccc32)C1,14.8 µM (active),
O=C(O)[C@H](CC(=O)N1C[C@H]2CCCC[C@H]2C1)Cc1ccccc1,inactive,
C[C@@]1(C(=O)Nc2ccc(F)nc2)CCCN1c1nc(Nc2cc(C3CC3)[nH]n2)c2cccn2n1,1.84 µM (active),
C[C@@H](Nc1cc(F)cc(F)c1)c1cc(C(=O)N(C)C)cc2c(=O)cc(N3CCOCC3)oc12,2.31 µM (active) and 6.61 µM (active),
C[C@@H]1CC[C@]2(C(=O)O[C@@H]3O[C@H](CO[C@@H]4O[C@H](CO)[C@@H](O[C@@H]5O[C@@H](C)[C@H](O)[C@@H](O)[C@H]5O)[C@H](O)[C@H]4O)[C@@H](O)[C@H](O)[C@H]3O)CC[C@]3(C)C(=CCC4[C@@]5(C)C[C@@H](O)[C@H](O)[C@@](C)(CO)C5CC[C@]43C)C2[C@H]1C (stereo not given in full),,113% [at 9.25 µM] (inactive)
CC1(C)O[C@H]2CC(=O)OC[C@]23[C@H]2CC[C@@]4(C)[C@H](c5ccoc5)OC(=O)[C@H]5O[C@]54[C@]2(C)C(=O)C[C@@H]13,inactive,
CC1CCC(n2c3cnccc3c3cnc(Nc4ccc5c(n4)CCN(C(=O)CO)C5)nc32)CC1 (stereo not given),164 nM (active) and 170 nM (active),

SMILES,Potency,"viability, % of control"
Nc1ncc(C(=O)NC2CN(C(=O)C3CC3)C2)c2ccc(-c3cccc(F)c3)nc12,7.42 µM (active),
Cc1cc2nc(NCCCO)n(CC(=O)c3cc(C(C)(C)C)c(O)c(C(C)(C)C)c3)c2cc1C,8.2 µM (active),
NS(=O)(=O)c1cc2c(cc1Cl)NC(C1CC3C=CC1C3)NS2(=O)=O (stereo not given),inactive,
O=C1NCCSc2c1sc1ccc(O)cc21,2.91 µM (active),
CCc1ccc(CCOc2ccc(CC3SC(=O)NC3=O)cc2)nc1 (stereo not given),inactive,
CS(=O)(=O)c1ccc(-c2cnc(N)c(C(=O)Nc3ccccc3)n2)cc1,2.91 µM (active),
CNC1CCCN(c2c(F)cc3c(=O)c(C(=O)O)cn(C4CC4)c3c2OC)C1 (stereo not given),inactive,
CCn1cc(C(=O)O)c(=O)c2cc(F)c(N3CCNC(C)C3)c(F)c21 (stereo not given),inactive,
CCN1CCC(n2cc(CNc3cc(Cl)c4ncc(C#N)c(Nc5ccc(F)c(Cl)c5)c4c3)nn2)CC1,11.6 µM (active),
Cn1sc(=O)n(Cc2ccccc2)c1=O,2.91 µM (active),
CC1=CC[C@]2(C(=O)O[C@@H]3O[C@H](CO[C@@H]4O[C@H](CO)[C@@H](O[C@@H]5O[C@@H](C)[C@H](O)[C@@H](O)[C@H]5O)[C@H](O)[C@H]4O)[C@@H](O)[C@H](O)[C@H]3O)CC[C@]3(C)C(CCC4[C@@]5(C)C[C@@H](O)[C@H](O)[C@@](C)(CO)C5CC[C@]43C)C2C1C (stereo not given in full),,86.5% [at 9.25 µM] (inactive)
CN1N=C(C(N)=O)CCC1=O,inactive,
CC(C)(CC(=O)N1CCCC1)NCC(=O)N1C[C@@H](F)C[C@H]1C#N,inactive,
C[C@]12CCC(=O)C=C1CC[C@@H]1[C@@H]2[C@@H](O)C[C@@]2(C)[C@H]1CC[C@]2(O)C(=O)CO,inactive,
Cc1ccc(C(=O)Nc2cccc(C(F)(F)F)c2)cc1Nc1nc(-c2cccnc2)nc2c1cnn2C,6.61 µM (active),
Cn1ncc(Cl)c1-c1cc(C(=O)N[C@H](CN)Cc2ccc(F)c(F)c2)oc1Cl,8.2 µM (active),
C[C@]12C=CC(=O)C=C1CC[C@@H]1[C@@H]2C(=O)C[C@@]2(C)[C@H]1CC[C@]2(O)C(=O)CO,inactive,
CCS(=O)(=O)Nc1ccc(Oc2ccc(F)cc2F)c(-c2cn(C)c(=O)c3[nH]ccc23)c1,0.0042 µM (active),
C[C@H]1[C@H](/C=C/c2ccc(-c3ccccc3C#N)cn2)[C@@H]2[C@@H](C)OC(=O)[C@@H]2C[C@@H]1C,7.31 µM (active),
Cc1[nH]c(C)c(Cl)c(=O)c1Cl,inactive,

# Reference: PubChem BioAssay (NCATS)
